Bioassay records as filed in PubChem.
The list is not random: actives were taken first. Their share in the collection is about 1.7%.
RecA splice inh = inhibitors of M. tuberculosis RecA intein splicing; P9WHJ3; cell-free RecA intein splicing, fluorescence; inhibition, % (concentration not given with the values); 290,000 compounds, 0.75% hits; AID 2221; in the data active = inhibition above about 30%;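 note: 0% = vehicle wells and 100% = reference inhibitor control wells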
Target sequence (P9WHJ3 whole entry, looked up, canonical isoform): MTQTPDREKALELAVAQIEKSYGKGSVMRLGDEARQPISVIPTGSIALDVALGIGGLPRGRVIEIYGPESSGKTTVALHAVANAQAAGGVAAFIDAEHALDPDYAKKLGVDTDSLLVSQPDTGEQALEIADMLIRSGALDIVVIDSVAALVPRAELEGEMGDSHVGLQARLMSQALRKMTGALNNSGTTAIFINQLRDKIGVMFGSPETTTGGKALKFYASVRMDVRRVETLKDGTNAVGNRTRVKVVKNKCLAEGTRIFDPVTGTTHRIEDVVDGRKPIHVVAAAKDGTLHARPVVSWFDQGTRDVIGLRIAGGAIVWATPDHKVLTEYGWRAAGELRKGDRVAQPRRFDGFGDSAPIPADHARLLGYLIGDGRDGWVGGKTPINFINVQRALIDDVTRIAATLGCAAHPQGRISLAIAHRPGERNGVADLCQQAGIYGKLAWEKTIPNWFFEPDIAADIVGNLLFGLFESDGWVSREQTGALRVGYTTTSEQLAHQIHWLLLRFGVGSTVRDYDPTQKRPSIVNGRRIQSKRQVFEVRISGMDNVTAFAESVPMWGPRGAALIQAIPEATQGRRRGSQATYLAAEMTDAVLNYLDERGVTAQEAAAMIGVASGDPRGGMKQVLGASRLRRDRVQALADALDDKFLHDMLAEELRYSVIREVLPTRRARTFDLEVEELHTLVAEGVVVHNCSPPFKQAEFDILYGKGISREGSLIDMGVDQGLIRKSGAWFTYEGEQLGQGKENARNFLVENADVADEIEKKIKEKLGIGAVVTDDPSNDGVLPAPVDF
CCHF vOTU inh = blocks the CCHF virus ovarian tumor domain protease; CCHFV vOTU protease, Pep-AMC fluorescence; AID 651958; inhibition, % at 11.5 µM; 370,000 compounds, 0.55% hits; in the data active = inhibition above about 30%; note: 0% = vehicle wells with enzyme and 100% = no enzyme wells
DUSP3 inh = DUSP3 (human) phosphatase inhibition | inhibition, % at 13.3 µM | P51452 | 290,000 compounds, 0.52% hits | AID 1654 | recombinant VHR phosphatase, pNPP absorbance; in the data active = inhibition above about 50%
3CLpro inhibitor = SARS-CoV 3CLpro protease inhibition | P0C6X7 | recombinant SARS-CoV 3CLpro, quenched FRET peptide cleavage | inhibition, % at 6 µM | 290,000 compounds, 0.14% hits; in the data active = inhibition above about 12%
SSB-PriA inh = inhibitors of Klebsiella pneumoniae PriA binding to SSB C-terminal tail | 430,000 compounds, 0.6% hits | inhibition, % at 33 µM | AID 1272365 | AlphaScreen SSBct-PriA binding, biotinylated peptide; in the data active = inhibition mostly above about 37%, no sharp cut-off; inactive = mostly below about 20%;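 note: plate controls were negative control peptide for no effect and reference peptide for full effect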
* = called active by the depositor; i = inactive; . = no result shown; ! = a repeat was not active.

SMILES | RecA splice inh | CCHF vOTU inh | DUSP3 inh | 3CLpro inhibitor | SSB-PriA inh
O=C(COC(=O)c1ccccn1)Nc1ncc(C(F)(F)F)cc1Cl | -0.4 | 0.8 | 1.5 | -3.0 | 7.7
Cn1c(-c2ccccn2)nn(CCNC(=O)CCn2ccc(=O)[nH]c2=O)c1=O | . | . | . | . | -5.0
Cn1nc(CN(Cc2ccco2)C(=O)N2CCN(S(C)(=O)=O)C2=O)c2c1CCC2 | . | . | . | . | 84.0*
CCCc1sc(NN=Cc2ccccn2)nc1-c1ccc(F)cc1 | . | . | . | . | 41.1*
COc1ccc(NC(=O)CN2CCN(CC(=O)Nc3ccccc3Cl)CC2)cc1Cl | 0.9 | 6.2 | 50.8* | 0.1 | -14.1
CCOC(=O)C1=C(C)NC(=S)NC1c1ccc(O)c(OC)c1 (centres undefined) | . | . | . | . | 13.0
Cc1[nH]c2ccccc2c1/C=N/NC(N)=S | -1.0 | 9.5 | 1.4 | -13.7 | .
COC(=O)c1ccc(S(=O)(=O)NCC#CCOc2ccccc2OC)cc1 | . | . | . | . | -4.0
COc1ccc2cc3[n+](cc2c1O)CCc1cc2c(cc1-3)OCO2 | . | 101.3* | . | . | .
COc1cccc(CNC(=O)CSc2ncc(-c3cccc(Br)c3)o2)c1OC | . | . | . | . | -10.0
Cc1c(C#N)c(NC(=O)CCl)n(Cc2ccccc2)c1C | 43.7* | -2.5 | 17.9 | -2.0 | -1.1
Cc1ccc2sc(NNC(=O)c3nc4ccccc4s3)nc2c1C | . | . | . | . | 58.0*
CC(=O)Nc1ccc(S(=O)(=O)NCC#CCOc2cccc(C(F)(F)F)c2)cc1 | . | . | . | . | -13.0
OCCN1CCN(Cc2ccc(O)c3ncccc23)CC1 | . | . | . | . | 115.0*
COc1cc2c(=O)n(CCC(=O)NCC3CCCO3)c(=O)n(CC(=O)c3ccc(Cl)cc3)c2cc1OC (centres undefined) | 0.5 | -8.8 | 50.6* | -7.0 | 4.2
CCOC(=O)Cc1nnc(Nc2ccc(C)cc2C)c2ccccc12 | 2.6 | -11.1 | -2.9 | 0.6 | -0.2
O=[N+]([O-])c1cccnc1Sc1ccc(Cl)cc1 | -0.7 | -1.6 | 1.9 | 3.4 | 52.4*
N=C(N)c1ccc(N=Nc2c(O)ccc3c2[nH]c2ccccc23)cc1 | . | 15.8 | . | . | 82.2*
Cc1csc(NN=Cc2ccccn2)n1 | . | . | . | . | 57.5*
COC(=O)c1[nH]c2ccc(C)cc2c1NS(=O)(=O)c1ccc(OC)cc1OC | . | . | . | . | 57.5*
O=C(Nc1nnc(C2CCCO2)s1)c1ccccn1 (centres undefined) | . | . | . | . | 110.0*
CCOCC(=O)NC[C@H](Cc1cccc(F)c1)N1CCCCC1=O | . | . | . | . | -10.0
Cc1cc2ccccn2c1C(=O)c1ccc(NN)c([N+](=O)[O-])c1 | . | 14.9 | 16.7 | 5.7 | 46.8*
CCOc1ccc(NC(=O)CSc2ncc(-c3ccc(F)cc3)n2Cc2ccco2)cc1 | 1.6 | 18.9 | -15.2 | 2.7 | 43.4*
CCCC(C(=O)NC(C)(C)CC)N(Cc1ccco1)C(=O)CNS(=O)(=O)c1ccccc1 (centres undefined) | 5.4 | 1.0 | 57.6* | -2.4 | 0.3
SMILES | RecA splice inh | CCHF vOTU inh | DUSP3 inh | 3CLpro inhibitor | SSB-PriA inh
O=C(COc1ccc(Cl)cc1)NCCCn1ncccc1=O | . | . | . | . | -4.0
Cc1ccc(-n2nc(C)c3c(C)c(CCC(=O)NCc4ccco4)c(C)nc32)cc1 | -0.6 | 3.5 | 41.9 | . | 96.4*
Cc1nnc(NN=Cc2ccc(Br)cc2)n1N | . | . | . | . | -10.0
Cc1csc(NC(=O)CN2CCC(COCc3ccc(C#N)cc3)CC2)n1 | . | . | . | . | 2.0
Cc1nc2c(=O)n(CC(=O)NCC3CCCO3)nc(-c3ccc(Cl)cc3)c2s1 (centres undefined) | . | . | . | . | -11.0
O=C1C2C3C=CC(C3)C2C(=O)N1CNc1ccc(O)cc1 (centres undefined) | 61.9* | . | 45.9 | . | .
CCn1cc(NC(=O)Nc2ccc(OC(F)F)cc2)c2ccccc21 | . | . | . | . | 40.0*
CCN1CCN(C(=O)c2cc3c(OC)c(OC)c(OC)cc3[nH]2)CC1 | -0.8 | -11.3 | 34.4 | 4.2 | 64.0*
O=C(CSC1=NCCS1)Nc1ccc(S(=O)(=O)NC2CCCCC2)cc1 | 42.3* | 4.5 | 42.2 | -0.9 | -20.9
O=c1[nH]c(=S)[nH]c(O)c1N=Nc1ccc(S(=O)(=O)N2CCOCC2)cc1 | -2.6 | 9.8 | 5.4 | 3.8 | -4.2
CCN(CC)S(=O)(=O)c1ccc(C(=O)N(Cc2ccoc2)Cc2cccs2)cc1 | . | . | . | . | 19.0
COc1ccc(-n2c(-c3ccc(F)cc3)cnc2SCC(=O)NCc2ccco2)cc1 | 16.6 | 1.3 | -3.8 | 0.3 | 49.3*
Cc1cccc(OCC(=O)NNC(=O)c2cc(S(=O)(=O)N(C)C)ccc2N2CCCC2)c1 | . | -2.8 | . | . | -4.8
O=C1NCCN1C(=O)N1CCSC1c1ccc(Cl)c(Cl)c1 (centres undefined) | . | . | . | . | 9.0
COC(=O)Cn1c(=NC(=O)c2ccnn2C)sc2cc(C(=O)OC)ccc21 | . | . | . | . | -10.0
CS(=O)(=O)C1CCN(C(=O)Cc2cccs2)CC1 | . | . | . | . | -15.0
O=C(C(C=Nc1ccc(Br)cc1)=C(O)c1ccco1)C(F)(F)F | . | . | . | . | 6.8
Cc1cccn2c(=O)c3cc(C(=O)NCc4ccc(F)cc4)c(=N)n(CC4CCCO4)c3nc12 (centres undefined) | i | -237.5 | 55.5* | -4.8 | 5.1
CCC(C)[C@H](NC(=O)N1CCn2c1nc1ccccc12)C(=O)NCc1ccccc1 (some centres undefined) | 1.6 | 27.9 | 50.2* | 1.8 | -0.6
CN(Cc1ccco1)S(=O)(=O)c1ccc(C(=O)Nc2ncnc3sccc23)cc1 | . | . | . | . | 8.0
COc1ccccc1OCCCC(=O)NC(C)c1ccccc1 (centres undefined) | 1.9 | 9.7 | 26.3 | 5.2 | 4.0
COC(=O)N1CCc2ccc(NS(=O)(=O)c3ccc4c(c3)OCCO4)cc2C1 | . | . | . | . | 0.0
Cc1ccc(S(=O)(=O)NCc2ccc3[nH]c(C)cc3c2)cc1 | 3.0 | 12.1 | 16.0 | -2.6 | 43.0*
O=C(COc1ccc2ccccc2c1)N[C@@H](C(=O)O)c1ccc(O)cc1 | 2.0 | 0.8 | 24.4 | -2.0 | 39.9*
C/C(CC(C)C)=N\NC(=O)Nc1ccccc1 | -10.0 | 1.4 | 50.8* | -2.4 | .
SMILES | RecA splice inh | CCHF vOTU inh | DUSP3 inh | 3CLpro inhibitor | SSB-PriA inh
O=C(CSCCO)Nc1ccc([N+](=O)[O-])cc1 | -1.0 | 10.4 | 51.7* | 3.2 | -8.9
CC(=O)OCn1ncc(N2CCOCC2)c(Br)c1=O | -0.2 | 8.7 | 37.8 | -3.2 | 1.6
COc1cccc(/C(O)=C2/C(=O)C(=O)N(CCN3CCOCC3)C2c2cccs2)c1 (centres undefined) | -0.3 | 17.3 | 53.4* | -4.9 | .
COc1ccc(Cl)c2sc(N(CCN(C)C)C(=O)c3ccc4c(c3)OCCO4)nc12 | -0.2 | -6.3 | . | . | 16.5
O=C([C@H]1CC(=O)N(C2CCOCC2)C1)N1CCN(C2CCCCC2)CC1 | . | . | . | . | 4.0
CCCc1cc(=O)oc2c(C)c(OCC(=O)c3ccc(N4CCCC4)cc3)ccc12 | . | 3.9 | 57.9* | 1.6 | -8.6
